ATXN2 expr inh – inhibitors of ATXN2 expression; HEK-293 ATXN2-luciferase reporter, luminescence, 24 h; Potency, µM (titrated, usually from 57 µM), hits mostly inhibitors; actives 0.72% (n = 360,000); AID 1745845; further: nearly all actives have a fitted effect of over 55% in size
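ATXN2-luciferase reporter cells (luciferase flanked by upstream and downstream ATXN2 gene portions) were treated 24 h at 37 °C with compounds at up to 57 uM. SteadyGlo luminescence gave expression; GF-AFC fluorescence gave viability.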
ATXN viability – reduces viability in counter-screen for ATXN expression inhibitors. Potency, µM (titrated, usually from 56.7 µM), hits mostly cytotoxic. actives 0.49% (n = 400,000). S2 cells (HEK-293 line with an ATXN2-luciferase reporter) viability, CellTiter-Fluor protease fluorescence, 24 h; further: nearly all actives have a fitted effect of over 40% in size
TGFb inhibitor – inhibitors of TGF-b signaling; actives 1.2% (n = 410,000); Potency, µM (series often up to 46.1 µM), most hits filed as inhibitors; HepG2 CAGA-GFP TGF-b/SMAD3 reporter, GFP fluorescence, 18 h; TGF-beta stimulated, 500 pg/mL final; further: nearly all actives have a fitted effect of over 65% in size
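Read-out: total well GFP (ex488/em500-530) summed from mean per-cell fluorescence. Cells: HEPG2 CAGA-GFP, 1% FBS DMEM, 18 h at 37 degrees C with 500 pg/mL final TGF-beta. Unstimulated wells served as the full-inhibition control; stimulated DMSO wells = 0%.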
HepG2 viability – counter-screen for TGF-b inhibitors: cytotoxicity in HepG2 cells; actives 0.76% (n = 410,000); HepG2 CAGA-GFP viability, ATP luminescence, 18 h; Potency, µM (top dose mostly 46.1 µM), usual class: cytotoxic
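HepG2 CAGA-GFP cells (1000/well, DMEM with 1% FBS) received compound, then TGF-beta at 500 pg/mL final, and were incubated 18 hours at 37 degrees C. Viability was read by CellTiter-Glo luminescence. Media-only wells were set as complete cell-killing and DMSO as no toxicity.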
D3 antag – D3 dopamine receptor (human) antagonism | D3R cells, DiscoveRx beta-arrestin luminescence, antagonist mode; hits give low values | AID 652054 | actives 2.5% (n = 360,000) | max response, negative = inhibition, %; in the data active means max response below about -50%; inconclusive means no clear call, values can overlap the other calls
Target sequence (P35462 whole entry, looked up): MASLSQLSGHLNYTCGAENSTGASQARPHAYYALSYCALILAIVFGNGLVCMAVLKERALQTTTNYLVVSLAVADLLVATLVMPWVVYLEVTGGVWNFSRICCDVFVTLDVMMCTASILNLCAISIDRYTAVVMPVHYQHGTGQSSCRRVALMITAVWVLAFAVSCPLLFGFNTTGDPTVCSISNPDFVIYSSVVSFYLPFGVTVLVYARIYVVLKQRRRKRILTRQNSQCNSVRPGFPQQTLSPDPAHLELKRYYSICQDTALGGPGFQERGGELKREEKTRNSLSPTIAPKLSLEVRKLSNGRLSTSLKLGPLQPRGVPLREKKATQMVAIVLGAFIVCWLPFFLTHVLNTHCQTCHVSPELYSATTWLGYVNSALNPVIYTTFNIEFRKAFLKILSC
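Cells plated overnight at 1500 cells/well, then exposed to library compounds with dopamine controls for 90 minutes at 37 degrees C. DiscoveRx reagent added for 30–60 minutes at room temperature; luminescence read, quantitative HTS format.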
DRD3 agonist – agonists of human D3 dopamine receptor. P35462. D3R DiscoveRx beta-arrestin cells, luminescence, 90 min. max activation, %. actives 0.58% (n = 410,000); in the data active means max activation above about 30%
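Agonist-mode cell screen: cells plated at 1500/well and incubated overnight at 37 °C, then exposed to library compounds for 90 min at 37 °C. Detection reagent was added for 30–60 min at room temperature, and luminescence was read.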
Each line names hits and unclear results; the compound was inactive in the other large screens. A selection: hits, their analogues and other compounds. The true share with any hit is near 4.7%. Unless noted, the call rests on the fitted dose curve; in most records, active means well fitted curve in the direction sought with a large enough effect; inconclusive means small, poorly fitted or top-dose-only effect, or another doubt; inactive means no such curve, though single readings can be large; an effect the other way counts as inactive or inconclusive.

COc1ccc(CCC(=O)NCCc2csc(-c3ccc(F)cc3)n2)cc1	TGFb inhibitor 8.9µM (no result: ATXN2 expr inh, ATXN viability, D3 antag)
CN=c1scc(-c2ccco2)n1/N=C/c1ccc(O)c(O)c1	DRD3 agonist 51
O=C(NCCc1nnc2n1CCN(Cc1ccsc1)CC2)c1ccc(F)cc1	none (no result: ATXN2 expr inh, TGFb inhibitor, HepG2 viability, D3 antag, DRD3 agonist)
C[N+]1(CC(=O)c2ccc(Oc3ccc(C(=O)C[N+]4(C)CCOCC4)cc3)cc2)CCOCC1	none (no result: ATXN2 expr inh, ATXN viability, D3 antag, DRD3 agonist)
Cc1cc(Br)ccc1OCCCCNC(C)(C)C	D3 antag -66
Cc1cccnc1C(NC(=O)C1CCN(CCCOc2ccccc2)CC1)c1ccc(F)cc1 (stereo unspecified)	D3 antag -105
COc1cc2c(cc1OC)C(c1ccc(-c3ccccc3Cl)o1)=NCC2	ATXN2 expr inh 35µM, TGFb inhibitor inconclusive (no result: ATXN viability)
COc1ccc([N+](=O)[O-])cc1NC(=O)C(C)c1ccccc1 (stereo unspecified)	none
Oc1cc(-c2cccnc2)cc2cccnc12	ATXN2 expr inh inconclusive, ATXN viability inconclusive, TGFb inhibitor inconclusive (no result: D3 antag, DRD3 agonist)
COc1cc(C(O)C(=O)O)ccc1O (stereo unspecified)	none
CCOc1ccccc1C(=O)N[C@H](C(=O)Nc1nc2c(s1)CCCC2)C(C)C	TGFb inhibitor inconclusive, D3 antag -74
Cc1ccc(CCNC(=O)C2CCCN(c3nnc(C)c4c(C)n(-c5ccccc5)nc34)C2)cc1 (stereo unspecified)	ATXN viability inconclusive (no result: D3 antag)
CN(CCN1CCc2ccccc2C1)Cc1nc(Cc2ccccc2F)no1	D3 antag -59
COc1ccc(C2c3ccc4ccccc4c3Oc3ncn(CCO)c(=N)c32)cc1 (stereo unspecified)	ATXN2 expr inh inconclusive, ATXN viability inconclusive
CC(C)CSc1nnc(CNC(=O)c2ccccn2)n1C	none (no result: ATXN2 expr inh, TGFb inhibitor, HepG2 viability, D3 antag, DRD3 agonist)
CSc1ccc(C(=O)C2CCCN(C(=O)c3ccc4c(c3)no[n+]4[O-])C2)cc1 (stereo unspecified)	ATXN viability 14µM, TGFb inhibitor inconclusive (no result: ATXN2 expr inh)
O=C(NCCN1CCC(n2c(=O)[nH]c3ccccc32)CC1)c1ccc(F)c(F)c1	ATXN viability inconclusive, D3 antag -93 (no result: TGFb inhibitor, HepG2 viability)
CCOC(=O)[C@@H](C)N(C(=O)OC(C)(C)C)S(=O)(=O)N(Cc1ccccc1)[C@@H](C(=O)OC)C(C)C	TGFb inhibitor inconclusive (no result: ATXN2 expr inh, ATXN viability, D3 antag, DRD3 agonist)
OC(CN1CCN(c2ccccc2)CC1)c1c[nH]c2ccccc12 (stereo unspecified)	ATXN viability inconclusive, TGFb inhibitor inconclusive, D3 antag -54
O=C1NC[C@H](c2ccccc2)OC(=O)[C@H](Cc2ccc(F)cc2)CC/C=C/C[C@H]1CC(=O)N(CCO)Cc1ccccc1	ATXN viability inconclusive, TGFb inhibitor inconclusive (no result: HepG2 viability)
COc1cc(OC)cc(C(=O)NCC(=O)Nc2ccc(-c3ccccc3)cc2)c1	TGFb inhibitor inconclusive, D3 antag -59
CCOC(=O)N1CCN(Cc2cc(Cl)c3cccnc3c2O)CC1	ATXN2 expr inh 3.5µM, ATXN viability inconclusive, TGFb inhibitor inconclusive, D3 antag -55
CCc1ccc2oc(C(=O)Nc3nc(-c4ccc(F)cc4)ns3)c(C)c2c1	none (no result: ATXN2 expr inh, ATXN viability, D3 antag)
Cc1oc2cc3oc(=O)c(CCC(=O)NC4CC4)c(C)c3cc2c1C	DRD3 agonist 79
CCC(C)NCCOc1ccc(C)cc1[N+](=O)[O-] (stereo unspecified)	D3 antag -60
COc1ccc(CCN2C(=O)/C(=C\c3ccco3)SC2=S)cc1OC	ATXN viability inconclusive, DRD3 agonist 59
CCC(C)C(=O)Nc1nc(C)c(-c2csc(Nc3cc(Cl)ccc3OC)n2)s1 (stereo unspecified)	DRD3 agonist 48
Cc1cccc(NC(=S)NNC(=O)c2nn(C)cc2Cl)c1	D3 antag -99
CCOC(=O)C1CCN(C2CCN(Cc3nc(-c4ccccc4)no3)CC2)CC1	ATXN viability inconclusive
Cc1cc[n+](CC(=O)N2CCCc3ccccc32)cc1	D3 antag -66.1
CCN(CC)CCOc1ccc2nc(N(C)C)sc2c1	D3 antag -59
Cc1ccc(C(=O)N2CCN(CCNC(=O)C(=O)NCc3ccc(Cl)cc3)CC2)cc1	D3 antag -78
CCN1C(=O)C(Cc2nc3ccccc3c(=O)n2-c2cccc(C)c2)c2ccccc21 (stereo unspecified)	ATXN viability inconclusive (no result: D3 antag)
Cc1cc(O)ccc1-c1cc(C(=O)NCc2ccc(F)cc2)[nH]n1	ATXN viability inconclusive, D3 antag inconclusive
O=c1[nH]c(=S)[nH]c2c1C(c1ccc(F)cc1)OC(CCc1ccccc1)C2 (stereo unspecified)	ATXN viability inconclusive (no result: TGFb inhibitor, HepG2 viability)
Nc1nc(=O)n([C@H]2CSC(CO)O2)cc1F (stereo partly specified)	none (no result: ATXN viability, TGFb inhibitor, HepG2 viability, D3 antag, DRD3 agonist)
O=C(CN1CCN(c2ccccc2F)CC1)N1CCc2ccccc21	D3 antag -53.9
Cc1c(C(=O)N/N=C/c2ccc(Cl)cc2)[nH]c2ccc(Cl)cc12	ATXN viability inconclusive, TGFb inhibitor 2µM, HepG2 viability 10µM (no result: ATXN2 expr inh)
Cn1c(N)c(C(=O)COC(=O)c2cc(C3CC3)nc3ccccc23)c(=O)n(C)c1=O	DRD3 agonist 36
COCOc1ccc(/C=C/C(=O)c2c(OCOC)cc(OCOC)c(CC=C(C)C)c2O)cc1OCOC	DRD3 agonist 42
COC(=O)[C@@H]1CCCN1Cc1ccc2c(c1)CN(Cc1ccc3c(c1)CCO3)CCO2	none (no result: ATXN2 expr inh, TGFb inhibitor, HepG2 viability, D3 antag, DRD3 agonist)
COc1ccc(NC(=O)c2ccco2)cc1NC(=O)c1cc(Br)ccc1Cl	none (no result: ATXN2 expr inh, ATXN viability, D3 antag)
CSc1ncccc1C(=O)NCC1Cc2cc(-c3cnccn3)ccc2O1 (stereo unspecified)	none (no result: ATXN2 expr inh, TGFb inhibitor, HepG2 viability, D3 antag, DRD3 agonist)
Cc1c2cnccc2c(C)c2c1c1ccccc1n2CCOC(=O)c1ccccc1	TGFb inhibitor inconclusive (no result: ATXN2 expr inh, ATXN viability, D3 antag, DRD3 agonist)
CCN1CCN(Cc2c(O)ccc3oc(C)c(C(=O)Nc4cccc(Cl)c4C)c23)CC1	none (no result: D3 antag)
Cc1cc(Nc2cc(NC(=O)c3c(Cl)cccc3Cl)ccn2)nc(N)n1	ATXN2 expr inh 7.7µM (no result: ATXN viability, TGFb inhibitor, HepG2 viability, D3 antag, DRD3 agonist)

Assay outcomes deposited in PubChem by National Center for Advancing Translational Sciences (NCATS).
